A selection: hits, their analogues and other compounds. The true share with any hit is near 19%.
IL1B secr inh – blocks inflammasome-driven IL-1 beta release. THP-1 LPS/ATP IL-1B secretion, AlphaLISA, 16 h; active compounds read low. activity change, % at 57.5 µM. 360,000 tested, 4.7% active. AID 743279; in the data active means activity change below about -50%; inconclusive means mostly about -30% to -49%
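Secreted IL-1B measured by AlphaLISA bead assay after 16 h compound exposure of THP-1 cells; compounds (final up to 57.5 uM) added 1 h before LPS (250 ng/mL) and ATP (1.25 mM) stimulation; lower signal means less secretion.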
HT1080 IDH1KD tx – toxicity to HT-1080 IDH1 knockdown cells (counter line); HT-1080 IDH1 knockdown viability, ATP luminescence, 48 h; Potency, µM (series often up to 46.1 µM), for the others: top-dose activity, negative = toxicity, hits mostly cytotoxic; 360,000 tested, 2% active;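 further: potency means the concentration at half of the fitted maximal effect; 0% = DMSO wells and -100% = cell-free medium wells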
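In this qHTS, HT-1080 cells depleted of IDH1 are exposed for 48 h at 37 °C to compound titrations. Toxicity is scored from CellTiter-Glo luminescence, with DMSO as full viability and medium alone as none.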
ELG1 repair inh – blocks ELG1-dependent DNA repair in HEK293T cells; HEK293T ELG1-luciferase reporter, luminescence, 16 h; DNA damage induced by 5-fluorouridine; Potency, µM (series often up to 46.1 µM), without a hit: at the top dose activity change, negative = inhibition, most hits filed as inhibitors; 330,000 tested, 2.3% active; further: potency means the concentration at half of the fitted maximal effect; nearly all actives have a fitted effect of over 55% in size
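In this reporter screen, reduction of luminescence relative to DMSO vehicle indicated activity. Compounds and 5-fluorouridine were added together to 2,000 cells per well, incubated for 16 hr at 37 °C, then developed with ONE-Glo.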
TDP1 cell CPT – growth inhibition of DT40 Tdp1-/-;hTDP1 cells with camptothecin (screen for TDP1 inhibitors) | 420,000 tested, 12% active | chicken DT40 Tdp1-/-;hTDP1 cells + 20 nM CPT, ATP luminescence, 48 h | Potency, µM (titrated, usually from 46.2 µM), without a hit: at the top dose activity change, negative = growth inhibition, most hits filed as inhibitors; further: potency means the concentration at half of the fitted maximal effect; nearly all actives have a fitted effect of over 55% in size
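Chicken DT40 Tdp1-/- cells stably complemented with human TDP1 were seeded at 400 cells/well in medium containing 20 nM camptothecin, exposed to pin-transferred compounds, and grown at 37 °C for at least 48 hr. Viability was read as ATP luminescence.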
HT1080-NT tox – kills 2HG-producing HT-1080-NT fibrosarcoma cells; 360,000 tested, 1.6% active; Potency, µM (top dose mostly 46.1 µM), inactives show at the highest dose activity, negative = less viability, hits mostly cytotoxic; AID 686970; HT-1080-NT fibrosarcoma viability, CellTiter-Glo ATP luminescence, 48 h;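 further: NT is the 2HG producing partner of a matched IDH1 knockdown line; potency means the concentration at half of the fitted maximal effect; 0% = DMSO-treated cells and -100% = media-only wells without cells; nearly all actives have a fitted effect of over 55% in size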
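Read-out is CellTiter-Glo luminescence after 10 minutes at room temperature, following 48 hours' compound treatment of HT-1080-NT cells (750 cells/well, RPMI, 5% FBS, 37 degrees C).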
TDP1 cell noCPT – qHTS for Inhibitors of human tyrosyl-DNA phosphodiesterase 1 (TDP1): qHTS in cells in absence of CPT. DT40 Tdp1-/- hTDP1 cells, no CPT, ATP luminescence, 48 h. Potency, µM (doses to about 46.2 µM), inactives show at the highest dose activity change, negative = growth inhibition, usual class: inhibitors. 420,000 tested, 15% active. AID 686978, 2013; further: potency means the concentration at half of the fitted maximal effect; nearly all actives have a fitted effect of over 55% in size
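Camptothecin absent (DMSO only). Human TDP1-complemented DT40 knockout cells, 400 cells/well, 37 °C for minimum 48 hr; ATP measured via CellTiter-Glo, 30 min dark incubation, luminescence.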
* hit, by the source's call; ? = inconclusive; nt = not tested or not shown; [ ] = another dose, or the depositor's remark. Unless noted, the call rests on the fitted dose curve; in most records, active means well fitted curve in the direction sought with a large enough effect; inconclusive means small, poorly fitted or top-dose-only effect, or another doubt; inactive means no such curve, though single readings can be large; an effect the other way counts as inactive or inconclusive. Unless noted, on the % scale 0 is the no-effect control and ±100 the full control effect.

SMILES	IL1B secr inh	HT1080 IDH1KD tx	ELG1 repair inh	TDP1 cell CPT	HT1080-NT tox	TDP1 cell noCPT
COc1cc(CCN2C(=O)c3cccc4cccc(c34)C2=O)c(S(=O)(=O)NCCO)cc1OC	nt	5%	4.6µM*	?	17%	?
COc1cc(-c2cc(NC(C)=O)c3ncc(-c4ccccc4)n3c2)cc(OC)c1OC	-60*	?	nt	?	?	?
CC(C)c1ccc(N(CCc2ccccn2)C(=O)C(C)(C)C)cc1	6	-4%	nt	16µM*	-4%	15µM*
Cc1cc(C)c(NC(=O)C2CCN(c3nc4ccccc4[nH]3)CC2)c(C)c1	nt	nt	nt	?	nt	-21%
COc1ccccc1N1CCN(C(=O)c2sc3nc(-c4ccccc4)cn3c2C)CC1	-76*	-13%[9.24 µM]	?	16µM*	-23%	18µM*
COc1ccc(CCN2CC(C(=O)NCCc3cccc(F)c3)CCC2=O)cc1 (stereo not given)	-6	0%	14%	-6%	-6%	4%
CCOC(=O)N1CCN(C(=O)C[C@@H]2C[C@@]3(C(=O)OCC)CCC=C3N(Cc3ccc(Cl)cc3Cl)C2=O)CC1	0	?	nt	18µM*	-17%	15µM*
CC(C)CN1CC(COCc2ccccc2)Oc2ccccc2S1(=O)=O (stereo not given)	-17	-7%	?	21µM*	-4%	?
CC(C)C[C@H]1CN(CCCC[C@@H]2CNC(=O)C(=O)N2CCc2ccccc2)C(=O)C(=O)N1Cc1ccccc1	-4	?	nt	0%	15%	-9%
CCN(CC)P(=O)(Nc1ccc(C)cc1Br)c1ccc(N(C)C)cc1NC(=O)c1ccco1 (stereo not given)	-66*	-9%	?	?	-10%	16µM*
Cc1ccc(-c2csc(/C(C#N)=C(\O)CCl)n2)cc1	-73*	-13%	?	?	-21%	?
COc1ccc(CCN(C)Cc2c(O)ccc3cc(Br)ccc23)cc1OC	-94*	-14%	-2%	?	-15%	-23%
CC1=NN(c2ccccc2C(=O)O)C(=O)C1N=Nc1ccccc1 (stereo not given)	17	7%	3%	13µM*	12%	21µM*
CCOCCCNCc1ccc(OCc2ccccc2Cl)cc1	8	?	3%	?	?	?
COc1ccccc1C(=O)N1CCN(Cc2ccc3c(c2)OCO3)CC1	-57*	8%	?	-7%	10%	-14%
O=C(NC1CCCCC1)N1CCN(c2ccccc2Cl)CC1	-30	11%	11%	?	5%	-14%
O=C(N/N=C/c1ccc2c(c1)OCO2)c1sc2cc(Cl)ccc2c1Cl	21	-3%	13%	5.8µM*	-7%	5.2µM*
COc1ccc(-c2noc(N3CCC(C(=O)Nc4ccccc4F)CC3)n2)cc1	21	14%	17%	-16%	3%	-4%
CCOC(=O)c1c(NC(=O)CN2C(=O)C(=O)N(CC(C)C)C2=O)sc(C)c1CC	-3	1%	-1%	-7%	1%	-16%
CCOC(=O)c1cccc(NC(=O)/C=C/c2ccc3c(c2)OCO3)c1	-90*	?	?	?	?	18µM*
C/C(=N\O)C(C)Oc1ccc(Cl)cc1 (stereo not given)	-14	-4%	8%	2%	22%	-15%
O=C(Nc1ccc(NC(=O)c2cccs2)cc1)c1ccc2c(c1)OCO2	-16	12µM*	?	?	?	-28%
CC(C)CNc1ncnc2nc[nH]c12	nt	nt	nt	-7%	nt	?

High-throughput results: PubChem, National Center for Advancing Translational Sciences (NCATS)
